Compound activity (PubChem BioAssay)
Giardia killer – Giardia lamblia killing; 340,000 compounds, 0.15% hits; activity change, % at 7.66 µM, hits read low; Giardia lamblia trophozoite viability; in the data active means activity change below about -80%; inconclusive means between about -30% and that limit;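 further: parasites exposed to compound for two days anaerobically before the ATP read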
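Anaerobic 48 hrs incubation at 37 deg C of 100 trophozoites/well with test compounds; ATPLite 1-Step luminescence, 15-30 min RT, reports cellular ATP as viability.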
KB-3-1 cytotox – kills parental KB-3-1 adenocarcinoma cells; KB-3-1 viability, CellTiter-Glo ATP luminescence, 72 h; Potency, µM (top dose mostly 46.1 µM), actives largely listed as cytotoxic; 400,000 compounds, 1.4% hits; further: nearly all actives have a fitted effect of over 60% in size
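Using CellTiter-Glo luminescence, growth of non-resistant KB-3-1 adenocarcinoma cells is assessed 72 h after pin-tool compound addition at 37 °C. Normalized responses across the concentration series yield fitted curves.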
MCF10A rerep – inducers of DNA re-replication in MCF 10A breast cells | Potency, µM (doses to about 46.1 µM), usual class: activators | MCF 10A DNA re-replication, Hoechst nuclear intensity, 48 h | 350,000 compounds, 2.9% hits; further: nearly all actives have a fitted effect of over 50% in size
SW480 rereplic – induces DNA re-replication in SW480 colon adenocarcinoma cells; AID 624297; SW480 DNA re-replication, Hoechst DNA content imaging, 48 h; Potency, µM (top dose mostly 46.1 µM), hits mostly activators; 340,000 compounds, 1.8% hits; further: nearly all actives have a fitted effect of over 55% in size
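Cells (250 per well) received 23 nL compound or DMSO by pin tool and were kept 48 hr at 37 C, 5% CO2. Nuclei were then stained with Hoechst for 40 min and scanned for DNA content.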
S-ASM inh – human S-ASM enzyme inhibition. P17405. placental ASM, HMU-PC fluorogenic substrate, 60 min. Potency, µM (series often up to 57.5 µM), most hits filed as inhibitors. 340,000 compounds, 0.006% hits. AID 504937
Target sequence (P17405 47-631 limits assumed): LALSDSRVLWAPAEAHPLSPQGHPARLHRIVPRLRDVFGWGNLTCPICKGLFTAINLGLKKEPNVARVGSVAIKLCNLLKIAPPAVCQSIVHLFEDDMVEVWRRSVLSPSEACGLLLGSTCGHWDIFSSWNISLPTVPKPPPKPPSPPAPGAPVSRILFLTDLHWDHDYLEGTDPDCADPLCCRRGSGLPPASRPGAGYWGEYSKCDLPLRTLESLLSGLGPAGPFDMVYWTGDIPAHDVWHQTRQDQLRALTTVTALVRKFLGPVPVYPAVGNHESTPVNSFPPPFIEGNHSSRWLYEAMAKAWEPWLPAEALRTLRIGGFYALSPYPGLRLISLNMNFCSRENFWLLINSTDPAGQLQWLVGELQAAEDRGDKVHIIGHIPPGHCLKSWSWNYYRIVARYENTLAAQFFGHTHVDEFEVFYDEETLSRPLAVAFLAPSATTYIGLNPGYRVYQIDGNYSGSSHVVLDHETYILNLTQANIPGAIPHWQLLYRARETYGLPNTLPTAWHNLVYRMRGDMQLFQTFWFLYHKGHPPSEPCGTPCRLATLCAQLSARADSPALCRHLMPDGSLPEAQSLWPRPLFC
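qHTS format. ASM enzyme prepared from human placenta hydrolyses the fluorogenic substrate HMU-PC0 (9 uM final) over 60 min at 37 °C after a 10 min compound preincubation.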
KB-V1 cytotox – KB-V1 MDR subline cytotoxicity. Potency, µM (highest dose often 46.1 µM), actives largely listed as cytotoxic. 400,000 compounds, 3.4% hits. KB-V1 MDR cells viability, CellTiter-Glo, 72 h; further: nearly all actives have a fitted effect of over 60% in size
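In this primary screen, KB-V1 cells overexpressing P-gp are incubated with library compounds (lowest to highest concentration) for 72 h at 37 degrees C before a luminescent ATP viability read.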
Of the large screens only hits and unclear results are named; the others gave an inactive call. In the library only some 6.9% were active in any assay of this set; here they are far more common. Unless noted, the call rests on the fitted dose curve; in most records, active means well fitted curve in the direction sought with a large enough effect; inconclusive means small, poorly fitted or top-dose-only effect, or another doubt; inactive means no such curve, though single readings can be large; an effect the other way counts as inactive or inconclusive.

Cc1ccc(-c2c3c(=O)n(C)c(=O)n(C)c3cn2Cc2ccccn2)cc1	none
Cc1ccc(NNC(=O)c2ccno2)cc1Cl	none
COc1ccc(Cl)cc1C(Nc1cccnc1)c1ccc2cccnc2c1O (centres undefined)	KB-3-1 cytotox inconclusive, MCF10A rerep inconclusive, SW480 rereplic 7.31µM, KB-V1 cytotox inconclusive
CN(CC1CCCN(CCc2ccc(Cl)cc2)C1)C(=O)CC(F)(F)F (centres undefined)	SW480 rereplic 5.8µM
COc1cc(C2C3=C(CCCC3=O)Nc3[nH]n(-c4ccccc4)c(=O)c32)cc(OC)c1OC (centres undefined)	none
Cc1cc(Nc2ccc(Cl)cc2)nc(NCc2ccccc2)n1	KB-3-1 cytotox inconclusive, MCF10A rerep inconclusive, SW480 rereplic inconclusive, S-ASM inh inconclusive, KB-V1 cytotox 20.6µM
CCCn1c(=S)[nH]c2cc(C(=O)N3CCN(C(=O)OCC)CC3)ccc2c1=O	none
Cn1c(=O)[nH]c(=O)c2c1nc(N1CCNCC1)n2Cc1ccccc1	SW480 rereplic inconclusive
CO/N=C/C=C1/N(C)c2ccccc2C1(C)C	none
O=C(O)c1cccc(NC(=O)c2cccc(S(=O)(=O)Nc3cccc(F)c3)c2)c1	none (no result: Giardia killer, MCF10A rerep, SW480 rereplic, S-ASM inh)
O=C(Cn1c(-c2ccccc2)c[n+]2ccsc12)c1ccc([N+](=O)[O-])cc1	KB-3-1 cytotox 21µM
Cc1ccc(N2CC(c3nc(-c4ccc(Cl)cc4)no3)CC2=O)cc1F (centres undefined)	none (no result: Giardia killer, MCF10A rerep, SW480 rereplic, S-ASM inh)
COc1ccccc1OCc1ccc(C(=O)NC(C)(C)C)o1	none
CN(C)C(=O)CCSC(SCCC(=O)O)c1cccc(/C=C/c2ccc3ccc(Cl)cc3n2)c1 (centres undefined)	MCF10A rerep inconclusive (no result: Giardia killer, KB-3-1 cytotox, S-ASM inh, KB-V1 cytotox)
COc1ccc(CCn2c(=S)[nH]c3cc(C(=O)NCc4ccco4)ccc3c2=O)cc1OC	KB-3-1 cytotox 16µM, MCF10A rerep inconclusive
CC(C)c1cc(=O)n2c(nc3ccccc32)[nH]1	none
O=C(Nc1ccccc1)c1ccc(-c2ccc([N+](=O)[O-])cc2)o1	KB-3-1 cytotox inconclusive, MCF10A rerep 23.1µM
O=C(COc1cc2oc(=O)c3c(c2cc1Cl)CCCC3)NCC1CCC(C(=O)O)CC1 (centres undefined)	KB-V1 cytotox inconclusive
Cc1cccc(Nc2nnc(-c3ccc(C)c(S(=O)(=O)N4CCOCC4)c3)c3ccccc23)c1	none (no result: Giardia killer, MCF10A rerep, SW480 rereplic, S-ASM inh)
O=C(COc1ccccc1C(=O)NCC1CCCO1)Nc1ccc(Cl)cc1Cl (centres undefined)	KB-V1 cytotox inconclusive
CC(=O)N1CCN(C(=O)c2cccc(S(=O)(=O)N3CCN(c4ccccc4)CC3)c2)CC1	none
CN(Cc1ccccc1)C(=S)NC(=O)c1ccc(-c2ccccc2)cc1	none
O=C(NCCc1nc2ccccc2n1Cc1ccccc1F)c1ccc(F)cc1	none (no result: KB-3-1 cytotox, MCF10A rerep, SW480 rereplic, S-ASM inh, KB-V1 cytotox)
Cc1cccc(N2C(=O)CSC23C(=O)N(Cc2cccc(F)c2)c2ccccc23)c1 (centres undefined)	KB-3-1 cytotox inconclusive, KB-V1 cytotox 15µM (no result: Giardia killer, MCF10A rerep, SW480 rereplic, S-ASM inh)
CC1CCC/C(=C(\C#N)c2nc(-c3cc4ccccc4oc3=O)cs2)C1 (centres undefined)	KB-3-1 cytotox inconclusive, KB-V1 cytotox 8.2µM
CN=c1sc2ccccc2n1CC(O)COc1ccccc1 (centres undefined)	KB-V1 cytotox 15µM
O=C(NCCc1ccccc1)c1ccc2nc(-c3ccco3)c(-c3ccco3)nc2c1	KB-3-1 cytotox inconclusive, MCF10A rerep 21µM, SW480 rereplic inconclusive, KB-V1 cytotox inconclusive
O=C(NNC(=O)c1cccc(S(=O)(=O)N2CCN(c3ccccc3)CC2)c1)c1ccc(Cl)cc1	MCF10A rerep inconclusive, KB-V1 cytotox 16.4µM
COc1ccc(C(=O)COc2ncnc3cc(Cl)ccc23)cc1	KB-V1 cytotox inconclusive
Cc1ccc(CNC(=O)CN2C(=O)CCc3cc(S(=O)(=O)N4CCCCC4)ccc32)cc1	none (no result: Giardia killer, MCF10A rerep, SW480 rereplic, S-ASM inh)
COc1cc(NS(=O)(=O)c2ccc(NC(=O)COc3ccc(C)cc3)cc2)nc(OC)n1	none
COc1cc(C(=O)N2CCN(c3ccc(C)cc3C)CC2)cc(OC)c1OC	KB-3-1 cytotox 2.3µM, MCF10A rerep 18µM, SW480 rereplic 6.5µM, KB-V1 cytotox inconclusive
Cc1cc(C(=O)NCCc2ccc(Cl)cc2)no1	MCF10A rerep 6.5µM
COc1ccc(CNC(=O)C2CC(c3cccc([N+](=O)[O-])c3)=NO2)cc1 (centres undefined)	MCF10A rerep 9.2µM
Cc1ccc(CC(=O)NCCCn2ccnc2)cc1	none
Cn1c(=O)c2c(nc(NCCNC(=O)c3ccco3)n2Cc2ccc(Cl)cc2Cl)n(C)c1=O	none
COc1ccc(-c2cc(C(=O)Nc3sc4c(c3C#N)CCCC4)c3ccccc3n2)cc1	KB-V1 cytotox inconclusive
CC(C)=NNC(=O)c1c(O)c2ccccc2[nH]c1=O	MCF10A rerep 9.2µM
CCN1CCN(Cc2ccc(NC(=O)c3cc(NC(=O)c4cc(-c5ccc(OC)cc5)n[nH]4)cc(OC)c3)cc2C(F)(F)F)CC1	S-ASM inh inconclusive, KB-V1 cytotox 16.4µM
COc1ccc(NC(=O)c2ccc3c(c2)N(Cc2cccc(Cl)c2)C(=O)c2ccccc2S3(=O)=O)cc1Cl	none (no result: Giardia killer, MCF10A rerep, SW480 rereplic, S-ASM inh)
COc1ccc(-c2cc(C(=O)OCC(=O)N3CCOCC3)c3ccccc3n2)cc1	MCF10A rerep 16.4µM, KB-V1 cytotox inconclusive
CCOC(=O)Cc1csc(NC(=O)c2ccc(S(=O)(=O)N3CCCCC3)cc2)n1	KB-V1 cytotox 15µM
Cn1c(SCC(=O)N2CC(=O)Nc3ccccc32)nnc1C(F)(F)F	none
OC(c1cccc(Cl)c1)c1nc(-c2csc3ccccc23)cs1 (centres undefined)	none (no result: Giardia killer, MCF10A rerep, SW480 rereplic, S-ASM inh)
CCOC(=O)CNC(=S)N(Cc1cccs1)C1CCCCC1	KB-V1 cytotox 7.3µM
C=CCN(CC=C)C(=S)NC(=O)c1ccc(OC)cc1	KB-V1 cytotox 16.4µM
O=C(NCCc1ccccc1)c1c(O)c2ccccc2[nH]c1=O	none
COc1cccc(CNc2cccc(C(F)(F)F)c2)c1O	KB-3-1 cytotox 21µM
